Records with an inconclusive call do not appear. Active and inactive are the calls of the source. Unless noted, calls come from the whole dose curve; as a rule, active = well fitted curve in either direction with a large enough effect (not every such curve was filed as active); inconclusive = small, poorly fitted or top-dose-only effect, or another doubt; inactive = flat fitted curve, though single readings scatter.
Columns and labels:
[1] = biological target: Lysosomal acid glucosylceramidase (Homo sapiens) (UniProt P04062); test: Glucocerebrosidase-p2 (AID 348; in the data active = potency below about 10 µM; note: potency is the fitted concentration of half-maximal effect); conditions: purified GBA, blue fluorogenic substrate, 40 min
Summary of the method: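 Compounds titrated from 0.6 nM upwards against 0.2 nM enzyme in pH 5.9 citric acid/KH2PO4, taurocholate, tween-20; blue fluorogenic substrate 80 uM, 40 min room temperature, stopped and read Ex 365/Em 440 for AC50.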

[2] = AP1 Signaling Pathway (AID 357); conditions: ME-180 AP-1-bla reporter, EGF-induced, beta-lactamase ratio, 5 h; at 7.69 µM (top of the series) unless noted;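 note: ME-180 reporter cells stimulated with EGF at its EC50 level; % is set by controls: 0 for no effect and ±100 for the full control effect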
Summary of the method: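 AP-1-bla ME-180 cells, Opti-MEM + 0.5% dialyzed FBS, plated overnight 37 °C. Cpd titration + EC50 EGF, 5 h 37 °C. CCF4 2.5 h RT; ex 405, em 460/530 ratio → %activity, AC50.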

[3] = biological target: Cytochrome P450 1A2 (Homo sapiens) (UniProt P05177); test: p450-cyp1a2 (AID 410; calls by dose curve; note: potency is the fitted concentration of half-maximal effect;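 for activity change, negative = inhibition: -100% = full effect of reference inhibitor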); conditions: recombinant CYP1A2, luciferin-ME demethylation, luminescence; series mostly up to 57 µM
Summary of the method: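 20nM CYP1A2 with 100uM Luciferin-ME (at Km) in 100mM KPO4; compound preincubated 10 min, NADPH regeneration added, 60 min at room temperature. Luciferin quantified by luminescence after detection reagent; normalized to 57 uM furafylline.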

[4] = biological target: Glucocorticoid receptor (Homo sapiens) (UniProt P04150); test: GR-GFP Redistribution (AID 450;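 active = compounds whose dose series gives a full or clear partial fitted curve of increased nuclear translocation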; note: potency is the fitted concentration of half-maximal effect); conditions: U2OS GR-GFP nuclear translocation, laser cytometry, 2 h
[5] = biological target: Glucocorticoid receptor (Homo sapiens) (UniProt P04150); test: GR-EFC Redistribution (AID 451; calls by dose curve; note: potency is the fitted concentration of half-maximal effect); conditions: CHO-K1 GR-EFC translocation, beta-gal luminescence, 2 h
Summary of the method: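 CHO-K1 cells stably expressing nuclear-localized β-gal enzyme acceptor and GR fused C-terminally to the enzyme donor fragment; ligand-driven nuclear translocation restores β-gal by complementation. Compounds titrated up to 46 uM final, 2 h at 37 °C; luminescence read.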

[6] = biological target: Mitogen-activated protein kinase 10 (Mus musculus) (UniProt Q61831); test: JNK3 AlphaScreen Assay (AID 530); conditions: JNK3 lysate, c-Jun phosphorylation; series mostly up to 57.1 µM;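 note: kinase came from lysate of stimulated human HepG2 cells; signal reports phosphorylation of biotinylated GST-cJun 1-79 at Ser73 with 10 µM ATP; % is set by controls: 0 for no effect and ±100 for the full control effect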
Summary of the method: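 Inhibitors reduce antibody binding to phosphorylated biotin-cJun, lowering AlphaScreen luminescence. Lysates from HepG2 cells pre-activated by IL-1beta plus TNF-alpha supplied JNK3; compounds were titrated.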

[7] = biological target: 3',5'-cyclic-AMP phosphodiesterase 4B (Homo sapiens) (UniProt Q07343); test: qHTS Assay for Inhibitors of PDE-IV (AID 607; active = well fitted activation curve with a large enough effect in the main read-out, with a control signal flat, not every such curve was filed as active; note: % of control where 0% means no effect); conditions: HEK293 ACTOne CNG channel cells, membrane potential fluorescence; series mostly up to 22.9 µM
Summary of the method: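 The readout is membrane depolarisation from a cAMP-sensing CNG channel, detected with a potential dye at ex 535/em 590. Cells were HEK293-derived (endogenous PDE-IV) at 1000 cells/well, titrated up to 22.9 uM final.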

[8] = biological target: Cytochrome P450 2C9 (Homo sapiens) (UniProt P11712); test: qHTS Assay for Inhibitors and Substrates of Cytochrome P450 2C9 (AID 883; active = well fitted curve in the direction sought with a large enough effect; an effect the other way counts as inactive or inconclusive; note: % is set by controls: 0 for no effect and ±100 for the full control effect; nearly all actives have a fitted effect of over 60% in size); conditions: recombinant CYP2C9, luciferin-H luminescence, 60 min; series mostly up to 57.1 µM
Summary of the method: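 A luminogenic readout tracked human CYP2C9 (10nM) converting deoxyluciferin (100uM, at KM) in 25mM KPO4 during 60 min at 37C with regenerated NADPH. Values normalized to 57uM sulphaphenazole as complete inhibition.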

[9] = biological target: Cytochrome P450 3A4 (Homo sapiens) (UniProt P08684); test: qHTS Assay for Activators of Cytochrome P450 3A4 (AID 885; active = well fitted curve in the direction sought with a large enough effect; an effect the other way counts as inactive or inconclusive; note: nearly all actives have a fitted effect of over 65% in size; note: potency is the fitted concentration of half-maximal effect); conditions: recombinant CYP3A4, Luciferin-PPXE luminescence, 60 min; series mostly up to 57.1 µM
Summary of the method: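 Steps: enzyme/substrate mix dispensed; compound added, 10 min RT; NADPH regeneration solution added, 60 min RT; luciferin detection buffer stops reaction; 20 min later luminescence measured.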

[10] = Confirmation and Secondary Assay for Modulators of Hemoglobin Beta Chain Splicing at IVS2 705 locus (AID 930; active = well fitted curve in the direction sought with a large enough effect; an effect the other way counts as inactive or inconclusive;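 note: HeLa cells stably expressing the EGFP-705 splicing reporter; GFP fluorescence per well restored by corrected splicing of the IVS2-705 intron in EGFP; % of control where 0% means no effect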); conditions: HeLa EGFP-705 splicing reporter, GFP fluorescence, 48 h; series mostly up to 38.3 µM
Summary of the method: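 Read-out: total peak GFP fluorescence per well (488 nm excitation, 500-520 nm emission) by laser-scanning cytometry. Cells: HeLa EGFP-705 splicing reporter, 2 days compound exposure in Optimem/2% FCS.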

[11] = Primary qHTS for small molecule stabilizers of the endoplasmic reticulum resident proteome: Secreted ER Calcium Modulated Protein (SERCaMP) assay (AID 1508630; active = well fitted curve in the direction sought with a large enough effect; an effect the other way counts as inactive or inconclusive; note: % is set by controls: 0 for no effect and ±100 for the full control effect); conditions: SH-SY5Y GLuc-SERCaMP (Gaussia luciferase released on ER calcium loss) secretion, thapsigargin, luminescence; series mostly up to 38.4 µM
Summary of the method: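 GLuc-SERCaMP-expressing SH-SY5Y cells, pretreated 16 h with compound, are challenged with thapsigargin to empty ER calcium stores; after 4 h, coelenterazine is added directly to the medium and luminescence is imaged.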

[12] = Stat Signaling Pathway (AID 446); conditions: ME-180 SIE beta-lactamase reporter, IL-6 stimulated, 5 h; at 7.69 µM (top of the series) unless noted;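 note: ME-180 cervical cancer cells given 40 pM IL-6 alongside compound; SIE-controlled beta-lactamase reporter measured as 460/530 nm FRET emission ratio; % is set by controls: 0 for no effect and ±100 for the full control effect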
Summary of the method: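 Screening format detects activators and inhibitors alike: ME-180 SIE-bla cells stimulated at 40 pM IL-6 for 5 hrs with compound, then dual-emission beta-lactamase read at 405 nm excitation.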

[13] = qHTS Assay for Identification of Small Molecule Agonists for Hypoxia Response Element Signaling Pathway (AID 914; active = well fitted activation curve with a large enough effect in the signal ratio, with a control signal flat, not every such curve was filed as active; the % refers to the signal ratio; note: % of control where 0% means no effect); conditions: ME-180 (cervical carcinoma) HRE-bla reporter, beta-lactamase ratio, CoCl2, 17 h; activation: stronger effect = higher value
Summary of the method: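 HRE-bla ME-180 cells, overnight plating in Opti-MEM with 0.5% dialyzed FBS; cpd titration + EC50 CoCl2, 17 h, 37 degrees Celsius; CCF4 2.5 h RT; 460/530 nm ratio; AC50.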

[14] = NFAT Signaling Pathway (AID 444); conditions: Jurkat NFAT-bla M1, carbachol, beta-lactamase ratio, 5 h; at 7.69 µM (top of the series) unless noted
Summary of the method: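 Jurkat cells carrying an NFAT-driven β-lactamase reporter and co-transfected muscarinic M1 receptor were treated with compound plus carbachol (1 uM final, an EC50 level) for 5 h at 37 °C. CCF4 loading followed for 1 h at RT; 460/530 nm ratio gave %activity.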

[15] = biological target: Ubiquitin carboxyl-terminal hydrolase 1 (Homo sapiens) (UniProt O94782); test: Inhibitors of USP1/UAF1: Pilot qHTS (AID 504865; active = well fitted curve in the direction sought with a large enough effect; an effect the other way counts as inactive or inconclusive;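 note: rhodamine fluorescence freed from ubiquitin-rhodamine substrate followed over time; top concentration of the series differs between compounds; % is set by controls: 0 for no effect and ±100 for the full control effect; nearly all actives have a fitted effect of over 35% in size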); conditions: purified USP1/UAF1, Ub-rhodamine cleavage fluorescence; series mostly up to 54.9 µM
Summary of the method: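 1nM USP1/UAF1 + cpd, 15 min RT; start w/ Ub-Rho 150nM final; kinetic FL 480/540 nm, 6 reads q60 s. Buffer 50mM HEPES pH 7.8, 0.5mM EDTA, 1mM TCEP, 0.01% Tween-20, 0.1 mg/ml BSA.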

[16] = biological target: Cytochrome P450 2D6 (Homo sapiens) (UniProt P10635); test: qHTS Assay for Inhibitors and Substrates of Cytochrome P450 2D6 (AID 891; active = well fitted curve in the direction sought with a large enough effect; an effect the other way counts as inactive or inconclusive; note: potency is the fitted concentration of half-maximal effect; nearly all actives have a fitted effect of over 60% in size); conditions: recombinant CYP2D6, luciferin-ME EGE luminescence; series mostly up to 57.1 µM
Summary of the method: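 Human CYP2D6 (5 nM) with 30 uM Luciferin-ME EGE (at Km) in 100 mM KPO4, compound preincubated 10 min, then NADPH regeneration system for 60 min at room temperature. Luciferin read by luminescence; normalized to 1.43 uM quinidine.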

[17] = biological target: Cytochrome P450 3A4 (Homo sapiens) (UniProt P08684); test: qHTS Assay for Inhibitors and Substrates of Cytochrome P450 3A4 (AID 884; active = well fitted curve in the direction sought with a large enough effect; an effect the other way counts as inactive or inconclusive; note: nearly all actives have a fitted effect of over 50% in size; note: potency is the fitted concentration of half-maximal effect); conditions: recombinant CYP3A4, Luciferin-PPXE luminescence; series mostly up to 57.1 µM
Summary of the method: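 20 nM human CYP3A4 with 25 uM Luciferin-PPXE (at KM) in 200 mM KPO4, preincubated 10 min with compound; NADPH regeneration started a 60 min RT reaction. Luciferin detected by luminescence, normalized to 57 uM ketoconazole as full inhibition.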

[18] = Confirmation and Secondary Assay for Modulators of Hemoglobin Beta Chain Splicing at IVS2 654 locus (AID 910; active = well fitted curve in the direction sought with a large enough effect; an effect the other way counts as inactive or inconclusive; note: % of control where 0% means no effect); conditions: HeLa EGFP-654 splicing reporter, GFP fluorescence, 48 h; series mostly up to 38.3 µM
Summary of the method: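 HeLa cells stably carrying EGFP interrupted by mutant beta-globin IVS2-654 intron (CMV-driven) were treated with compound for 2 days at 37C; corrected splicing was scored as total peak GFP intensity per well (488 nm excitation, 500-520 nm emission).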

Sequence of Glucocorticoid receptor (Homo sapiens) (P04150 whole entry, looked up, the tested form may be a part): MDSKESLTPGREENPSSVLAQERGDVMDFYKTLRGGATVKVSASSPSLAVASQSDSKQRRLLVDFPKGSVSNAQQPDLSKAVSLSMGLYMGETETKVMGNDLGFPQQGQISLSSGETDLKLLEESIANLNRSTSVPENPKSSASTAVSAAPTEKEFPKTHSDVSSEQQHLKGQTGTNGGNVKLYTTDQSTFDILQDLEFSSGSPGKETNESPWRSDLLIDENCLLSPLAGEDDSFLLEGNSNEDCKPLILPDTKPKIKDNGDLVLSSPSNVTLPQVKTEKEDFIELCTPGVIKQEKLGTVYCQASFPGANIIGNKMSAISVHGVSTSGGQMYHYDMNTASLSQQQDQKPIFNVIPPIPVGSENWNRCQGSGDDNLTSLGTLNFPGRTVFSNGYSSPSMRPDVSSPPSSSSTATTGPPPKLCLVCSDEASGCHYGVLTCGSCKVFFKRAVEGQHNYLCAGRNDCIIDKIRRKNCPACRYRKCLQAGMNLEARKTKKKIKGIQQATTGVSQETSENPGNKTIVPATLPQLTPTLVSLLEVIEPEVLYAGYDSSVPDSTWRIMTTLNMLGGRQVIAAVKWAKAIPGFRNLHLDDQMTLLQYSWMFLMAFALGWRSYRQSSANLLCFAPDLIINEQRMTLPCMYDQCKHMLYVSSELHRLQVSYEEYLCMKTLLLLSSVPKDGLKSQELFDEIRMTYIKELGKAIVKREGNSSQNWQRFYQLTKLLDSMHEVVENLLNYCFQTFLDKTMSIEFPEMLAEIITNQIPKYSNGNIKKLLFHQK
Sequence of 3',5'-cyclic-AMP phosphodiesterase 4B (Homo sapiens) (Q07343 whole entry, looked up): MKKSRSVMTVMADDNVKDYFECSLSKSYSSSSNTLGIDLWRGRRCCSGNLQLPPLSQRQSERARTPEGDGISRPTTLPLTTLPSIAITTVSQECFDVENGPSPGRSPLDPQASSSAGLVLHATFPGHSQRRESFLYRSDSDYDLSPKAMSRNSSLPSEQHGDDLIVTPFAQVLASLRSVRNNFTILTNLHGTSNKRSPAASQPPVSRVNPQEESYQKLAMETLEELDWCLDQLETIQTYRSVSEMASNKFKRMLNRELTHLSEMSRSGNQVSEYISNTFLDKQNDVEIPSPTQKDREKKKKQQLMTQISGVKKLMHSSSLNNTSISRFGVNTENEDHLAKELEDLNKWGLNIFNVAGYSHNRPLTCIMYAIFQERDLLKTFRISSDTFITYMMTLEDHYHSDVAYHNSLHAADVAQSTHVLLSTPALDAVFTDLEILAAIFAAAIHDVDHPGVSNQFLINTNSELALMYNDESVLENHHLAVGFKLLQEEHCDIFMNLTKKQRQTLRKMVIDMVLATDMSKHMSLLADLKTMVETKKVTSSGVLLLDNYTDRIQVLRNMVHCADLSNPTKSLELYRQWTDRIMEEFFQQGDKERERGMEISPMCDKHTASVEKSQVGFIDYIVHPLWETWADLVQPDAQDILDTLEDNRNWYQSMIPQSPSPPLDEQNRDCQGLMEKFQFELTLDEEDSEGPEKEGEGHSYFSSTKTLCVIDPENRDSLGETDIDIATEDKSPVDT
Sequence of Cytochrome P450 2D6 (Homo sapiens) (P10635 whole entry, looked up): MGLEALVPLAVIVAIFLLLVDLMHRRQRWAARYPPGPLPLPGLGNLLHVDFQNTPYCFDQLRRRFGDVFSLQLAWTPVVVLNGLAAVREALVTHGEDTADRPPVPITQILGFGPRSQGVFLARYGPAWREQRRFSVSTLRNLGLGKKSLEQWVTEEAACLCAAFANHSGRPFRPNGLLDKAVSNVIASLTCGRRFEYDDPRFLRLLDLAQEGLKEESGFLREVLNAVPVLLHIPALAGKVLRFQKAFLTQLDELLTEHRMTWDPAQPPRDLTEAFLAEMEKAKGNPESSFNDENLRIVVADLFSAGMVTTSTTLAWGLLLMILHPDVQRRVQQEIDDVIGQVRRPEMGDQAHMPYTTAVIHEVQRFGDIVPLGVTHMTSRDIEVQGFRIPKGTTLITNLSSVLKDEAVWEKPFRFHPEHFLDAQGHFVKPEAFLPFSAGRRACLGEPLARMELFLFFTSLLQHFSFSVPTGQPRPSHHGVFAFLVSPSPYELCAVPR
Sequence of Cytochrome P450 3A4 (Homo sapiens) (P08684 whole entry, looked up): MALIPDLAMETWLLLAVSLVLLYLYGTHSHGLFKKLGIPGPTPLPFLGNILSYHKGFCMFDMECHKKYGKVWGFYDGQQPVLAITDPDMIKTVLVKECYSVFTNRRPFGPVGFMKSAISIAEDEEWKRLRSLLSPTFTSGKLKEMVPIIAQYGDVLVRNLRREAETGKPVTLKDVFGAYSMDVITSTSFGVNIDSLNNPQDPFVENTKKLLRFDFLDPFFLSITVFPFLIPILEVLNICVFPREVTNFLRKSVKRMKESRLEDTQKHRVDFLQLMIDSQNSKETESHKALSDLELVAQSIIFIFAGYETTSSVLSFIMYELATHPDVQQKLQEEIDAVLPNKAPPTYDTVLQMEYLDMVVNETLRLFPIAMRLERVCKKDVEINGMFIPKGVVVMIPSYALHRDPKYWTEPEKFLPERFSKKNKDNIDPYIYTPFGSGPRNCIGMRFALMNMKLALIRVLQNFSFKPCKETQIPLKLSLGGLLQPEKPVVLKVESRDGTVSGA
Sequence of Lysosomal acid glucosylceramidase (Homo sapiens) (P04062 whole entry, looked up): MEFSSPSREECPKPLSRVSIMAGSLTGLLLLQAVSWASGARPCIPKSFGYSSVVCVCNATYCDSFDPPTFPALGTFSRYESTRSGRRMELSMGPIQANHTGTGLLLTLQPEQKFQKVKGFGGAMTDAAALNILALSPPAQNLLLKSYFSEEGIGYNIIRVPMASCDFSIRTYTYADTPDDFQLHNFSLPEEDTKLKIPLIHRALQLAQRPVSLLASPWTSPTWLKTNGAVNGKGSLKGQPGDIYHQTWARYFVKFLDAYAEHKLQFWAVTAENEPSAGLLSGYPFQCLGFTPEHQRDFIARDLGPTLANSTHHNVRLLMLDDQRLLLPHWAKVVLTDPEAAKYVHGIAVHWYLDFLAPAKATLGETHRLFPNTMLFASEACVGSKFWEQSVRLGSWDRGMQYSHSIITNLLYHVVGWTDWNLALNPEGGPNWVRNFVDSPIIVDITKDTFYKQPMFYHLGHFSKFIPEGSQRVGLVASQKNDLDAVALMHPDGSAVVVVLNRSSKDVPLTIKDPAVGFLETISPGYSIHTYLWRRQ
Sequence of Cytochrome P450 1A2 (Homo sapiens) (P05177 whole entry, looked up): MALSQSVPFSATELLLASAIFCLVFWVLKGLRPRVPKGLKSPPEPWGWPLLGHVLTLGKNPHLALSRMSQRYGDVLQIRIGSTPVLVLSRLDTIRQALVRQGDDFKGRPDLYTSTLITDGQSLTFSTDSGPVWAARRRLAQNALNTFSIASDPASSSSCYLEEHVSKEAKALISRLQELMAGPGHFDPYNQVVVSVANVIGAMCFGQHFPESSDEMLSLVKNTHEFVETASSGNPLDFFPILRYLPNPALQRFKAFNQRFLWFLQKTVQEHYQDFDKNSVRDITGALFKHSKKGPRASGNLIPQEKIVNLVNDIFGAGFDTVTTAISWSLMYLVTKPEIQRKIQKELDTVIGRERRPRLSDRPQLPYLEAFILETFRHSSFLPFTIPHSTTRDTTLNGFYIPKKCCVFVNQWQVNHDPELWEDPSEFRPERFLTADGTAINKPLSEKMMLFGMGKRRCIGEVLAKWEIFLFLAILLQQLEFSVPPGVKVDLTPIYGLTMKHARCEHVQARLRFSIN
Sequence of Ubiquitin carboxyl-terminal hydrolase 1 (Homo sapiens) (O94782 whole entry, looked up): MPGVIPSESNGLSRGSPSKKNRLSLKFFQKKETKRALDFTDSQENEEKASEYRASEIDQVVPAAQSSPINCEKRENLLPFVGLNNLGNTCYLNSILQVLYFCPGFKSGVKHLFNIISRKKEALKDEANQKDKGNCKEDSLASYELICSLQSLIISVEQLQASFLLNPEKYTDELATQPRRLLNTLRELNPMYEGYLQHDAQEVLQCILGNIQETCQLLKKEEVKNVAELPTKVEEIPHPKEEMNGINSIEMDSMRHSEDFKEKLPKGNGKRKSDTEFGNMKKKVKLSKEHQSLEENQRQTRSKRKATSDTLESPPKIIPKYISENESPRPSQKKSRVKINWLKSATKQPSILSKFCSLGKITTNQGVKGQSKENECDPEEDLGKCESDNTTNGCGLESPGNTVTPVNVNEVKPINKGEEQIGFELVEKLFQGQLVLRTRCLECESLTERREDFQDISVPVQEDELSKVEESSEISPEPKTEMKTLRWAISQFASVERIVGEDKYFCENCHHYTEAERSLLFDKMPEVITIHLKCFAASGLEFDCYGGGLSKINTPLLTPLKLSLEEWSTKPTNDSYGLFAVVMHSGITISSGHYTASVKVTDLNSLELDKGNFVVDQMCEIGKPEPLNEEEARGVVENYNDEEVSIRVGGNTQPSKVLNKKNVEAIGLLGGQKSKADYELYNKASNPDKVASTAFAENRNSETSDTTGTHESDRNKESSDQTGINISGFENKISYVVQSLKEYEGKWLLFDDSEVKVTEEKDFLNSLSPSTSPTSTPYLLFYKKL
Sequence of Cytochrome P450 2C9 (Homo sapiens) (P11712 whole entry, looked up): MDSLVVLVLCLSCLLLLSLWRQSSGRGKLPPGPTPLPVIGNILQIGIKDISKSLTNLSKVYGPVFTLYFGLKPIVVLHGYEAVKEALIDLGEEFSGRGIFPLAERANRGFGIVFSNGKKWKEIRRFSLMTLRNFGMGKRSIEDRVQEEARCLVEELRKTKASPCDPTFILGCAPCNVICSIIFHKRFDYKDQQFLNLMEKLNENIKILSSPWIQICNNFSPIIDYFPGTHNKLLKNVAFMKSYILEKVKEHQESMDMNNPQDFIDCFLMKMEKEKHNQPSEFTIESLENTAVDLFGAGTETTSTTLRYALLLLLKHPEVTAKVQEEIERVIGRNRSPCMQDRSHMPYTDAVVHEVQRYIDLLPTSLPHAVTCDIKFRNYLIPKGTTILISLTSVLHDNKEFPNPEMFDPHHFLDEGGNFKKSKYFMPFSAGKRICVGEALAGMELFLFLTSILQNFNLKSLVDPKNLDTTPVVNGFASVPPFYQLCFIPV

CNc1nc(-c2ccc(N(C)C)cc2)nc2ccccc12
active: Potency [1] 6.77 µM | Potency [3] 0.2 µM
inactive: activity change, negative = inhibition [2] 15.8% | Potency [4] > 46 µM | Potency [5] > 46 µM | Potency [6] | Potency [7] | activity change, negative = inhibition [8] 108% [at 2.29 µM] | Potency [9] | outcome [10] | outcome [11]

N#Cc1cccc(NC(=O)N2CCCC3(CCN(C(=O)c4csnn4)CC3)C2)c1
inactive: Potency [1] > 11.4 µM | activity change, negative = inhibition [2] 6.7% | Potency [3] | activity, negative = inhibition [12] -0.264% | Potency [5] > 46 µM | Potency [6] | Potency [7] | activation [13] -5.53% | outcome [11]

CC(=O)NCCNc1nc(-c2c(C)noc2C)nc2ccccc12
inactive: Potency [1] > 11.4 µM | activity change, negative = inhibition [2] 5.25% | activity change, negative = inhibition [14] 6.76% | activity, negative = inhibition [12] 1.96% | Potency [4] > 46 µM | Potency [5] > 46 µM | Potency [6] | Potency [7] | Potency [9] | Potency [15] | outcome [11]

COc1ncc2nc(CCc3ccccc3)c(=O)n(Cc3ccc(F)cc3)c2n1
inactive: Potency [1] > 11.4 µM | activity change, negative = inhibition [2] -3.95% | activity change, negative = inhibition [14] -13.1% | activity, negative = inhibition [12] 2.49% | Potency [4] > 9.22 µM | Potency [5] > 46 µM | Potency [6] | outcome [11]

O=c1c(-c2ccccc2)nc2cncnc2n1Cc1ccc(F)cc1
inactive: Potency [1] > 11.4 µM | activity change, negative = inhibition [2] -20% | activity change, negative = inhibition [14] -1.65% | activity, negative = inhibition [12] -6.53% | Potency [4] > 9.22 µM | Potency [5] > 46 µM | Potency [6] | outcome [11]

COc1ccc(-c2nc3cnc(OC)nc3n(Cc3ccc(F)cc3)c2=O)cc1
inactive: Potency [1] > 11.4 µM | activity change, negative = inhibition [2] 8.95% | activity change, negative = inhibition [14] -6.96% | activity, negative = inhibition [12] 5.66% | Potency [4] > 9.22 µM | Potency [5] > 46 µM | Potency [6] | outcome [11]

O=C(Oc1ccccc1)N1CCC2(CCCN(c3ccc(-c4ccccc4)cc3)C2)CC1
inactive: Potency [1] > 11.4 µM | activity change, negative = inhibition [2] 27% | Potency [3] | Potency [5] > 46 µM | Potency [6] | Potency [7] | Potency [9] | outcome [11]

O=c1cnc2cnc(Oc3ccccc3)nc2n1C[C@H]1CCCO1
inactive: Potency [1] > 11.4 µM | activity change, negative = inhibition [2] -19.1% | activity change, negative = inhibition [14] -3.47% | activity, negative = inhibition [12] -8.07% | Potency [4] > 9.22 µM | Potency [5] > 46 µM | Potency [6] | Potency [7] | outcome [11]

O=S(=O)(c1ccccc1)N1CCC2(CC1)CN(Cc1ccccc1)C2
active: Potency [16] 0.158 µM
inactive: Potency [1] > 11.4 µM | activity change, negative = inhibition [2] 7.31% | Potency [3] | activity, negative = inhibition [12] 2.83% | Potency [5] > 46 µM | Potency [6] | Potency [7] | activation [13] 8.23% | outcome [11]

CC(=O)N1CCC2(CC1)CCN(C(c1ccccc1)c1ccccc1)CC2
inactive: Potency [1] > 11.4 µM | activity change, negative = inhibition [2] -6.19% | Potency [3] | Potency [5] > 46 µM | Potency [6] | Potency [7] | Potency [17] | outcome [11]
active: Potency [9] 25.1 µM | Potency [16] 7.94 µM

COc1ccc(C(=O)N2CCC[C@@]3(CCN(Cc4ccccc4)C3)C2)cc1
active: Potency [3] 12.6 µM | Potency [16] 7.94 µM
inactive: Potency [1] > 11.4 µM | activity change, negative = inhibition [2] 13% | activity, negative = inhibition [12] -4.24% | Potency [5] > 46 µM | Potency [6] | Potency [7] | Potency [9] | outcome [11]

Cc1cnc(CNc2nc(-c3ccc4c(c3)OCO4)nc3ccccc23)cn1
active: Potency [3] 2 µM | Potency [17] 0.794 µM
inactive: Potency [1] > 11.4 µM | activity change, negative = inhibition [2] -3.88% | Potency [4] > 46 µM | Potency [5] > 46 µM | Potency [6] | Potency [9] | Potency [18] | outcome [10] | Potency [15] | outcome [11]

O=c1c(-c2ccc(F)c(F)c2)nc2cncnc2n1Cc1ccccc1
inactive: Potency [1] > 11.4 µM | activity change, negative = inhibition [2] -0.964% | activity change, negative = inhibition [14] -10.8% | activity, negative = inhibition [12] 3.53% | Potency [4] > 9.22 µM | Potency [5] > 46 µM | Potency [6] | outcome [11]

COC(=O)N1CCC2(CC1)CCN(c1ccccn1)CC2
active: Potency [9] 20 µM
inactive: Potency [1] > 11.4 µM | activity change, negative = inhibition [2] -8.66% | Potency [3] | activity, negative = inhibition [12] -8.24% | Potency [5] > 46 µM | Potency [6] | Potency [7] | outcome [11]

O=C(c1cnccn1)N1CCC2(CC1)CN(Cc1cc(C(F)(F)F)cc(C(F)(F)F)c1)C2
active: Potency [16] 0.398 µM
inactive: Potency [1] > 11.4 µM | activity change, negative = inhibition [2] -17.8% | Potency [3] | activity, negative = inhibition [12] -1.36% | Potency [5] > 46 µM | Potency [6] | Potency [7] | outcome [11]

Cn1cccc1C(=O)N1CCC2(CCCN(c3ccccn3)C2)CC1
active: Potency [3] 20 µM
inactive: Potency [1] > 11.4 µM | activity change, negative = inhibition [2] -9.86% | activity, negative = inhibition [12] -6.89% | Potency [5] > 46 µM | Potency [6] | Potency [7] | Potency [9] | outcome [11]
